Consider 40 compounds from PubChem BioAssay (NCI).

This is part of a sample that, as a whole, favours compounds with a hit. Of some 83,000 tested, about 20% had one in any assay.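 96-well plates, one dose, 48 hours. Percent growth reported; active if below 10.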 A number with no mark means an inactive call. Activity calls are given as the source filed them.

The assay relates to NCI-H322M lung. Briefly: NCI-60 one-dose screen, 48 h (100 = growth as untreated, 0 = no growth, -100 = all killed). Particulars: 10 µM unless noted. As to the method:
Growth inhibition of the NCI-H322M human Non-Small Cell Lung tumor cell line is measured as a screen for anti-cancer activity. Cells are grown in 96 well plates and exposed to the test compound for 48 hours. Compounds are tested at a single concentration, which is 10^-5 M for most compounds. The reported endpoint is percent growth (GI% or GIPRCNT), where numbers from 0 - 100% represent growth inhibition, and numbers from -100% - 0 represent cell death. For example, a value of 40 represents 60% growth inhibition. A value of 0 means no net growth occurred over the course of the experiment. A value of -40 indicates 40% of cells at the beginning of the experiment died by the end of the experiment. A value of -100 means all cells are dead at the end of the experiment.
NCI-60 Human Tumor Cell Lines Screen was performed using the standard one-dose NCI protocol, which is described in more detail at https://dtp.cancer.gov/discovery_development/nci-60/default.htm.
Compounds with GIPRCNT values below 10 were considered active. Activity score was based on GIPRCNT using the following formula: […]
Score is 0 for GIPRCNT values of 100 or above, 50 for GIPRCNT values of 0, and 100 for GIPRCNT values of -100.
For `CCOC(=O)/C=C/c1cc2cc(-c3csc4ccccc34)ccc2[nH]1`, the growth was 115%.
Consider `NNC(=O)c1nc(N)n(-c2ccc(S(N)(=O)=O)cc2)n1`, for which the growth was 97.3%.
On to `COc1cccc(-c2nn(-c3ccccc3)cc2-c2ccnc(NCCNC(=O)Nc3cccc(C(F)(F)F)c3)c2)c1`, for which the growth is 35.8%.
As for `C[C@@H]1N=C(c2ccc3ccccc3n2)Nc2nc3ccccn3c2C1=O`, the growth is 97.3%.
On to `C=CCn1c(C)nc2cc(Nc3nc(N4CCCC4)nc4ccccc34)ccc21`, for which the growth was 113%.
Consider `COc1ccc(C(=O)/C=C/c2c(C(F)(F)F)nc3sccn23)cc1OC`, for which the growth was 34.6%.
`CCCCn1c(=O)c2c(nc(NCCc3ccc(O)c(O)c3)n2CCC)n(CCCC)c1=O`: the growth is 94.2%.
In the case of `C=CC(=O)Nc1cccc(Oc2nccc(Nc3nnc(C4CC4)s3)n2)c1`, the growth is 105%.
To `COc1ccc(/C=N\NC(=O)c2cc(-c3ccc(Br)cc3)n(-c3ccc(S(N)(=O)=O)cc3)n2)cc1` belongs 63.1%.
As for `CC(=O)[C@@H]1CC[C@]2(COS(=O)(=O)c3ccc(C)cc3)CC[C@]3(C)[C@H](CC[C@@H]4[C@@]5(C)CCCNC(C)(C)[C@@H]5CC[C@]43C)[C@@H]12`, the growth is 93.7%.
Take `Cc1ccc(-n2nc3c(c(C#N)c2=O)CC(c2ccccc2Cl)C([N+](=O)[O-])=C3O)cc1` (stereo not given): the growth was 101%.
The result for `O=C(O)CN1C(=O)CCC1=O` reads 123%; that for `COc1ccc(-c2nc(SCC(=O)Nc3nc(-c4ccccc4)cs3)[nH]c(=O)c2C#N)cc1`, 90.7%.
Consider `CCCCCS(=O)(=O)Nc1ccc(C(=O)O)cc1`, for which the growth was 97.3%.
`Cc1cc[c-]cc1.Fc1c[c-]c(-c2ccccn2)c(F)c1.[Pt+2].c1ccc(P(C[PH+](c2ccccc2)c2ccccc2)c2ccccc2)cc1`: the growth was 19.2%.
`COc1cc(/C=C/C(=O)N2CCN(C(=O)c3cc(OC)c(OC)c(OC)c3)CC2)ccc1OCCCN1C(=O)c2cccc3cccc(c23)C1=O`: the growth is 100%.
To `CC/C=C\C[C@H](O)C/C=C1/C(=O)C=C[C@@H]1C/C=C\CCCCO` belongs 50.8%.
For the compound `N#CC1=C(NC=O)Oc2c(ccc3ccccc23)C1c1ccccc1` (stereo not given), the growth was 75.4%.
In the case of `CCN(CC)c1ccc(C(=O)c2ccc(N(CC)CC)cc2)cc1`, the growth is 54.7%.
To `O=C1NC(=Nc2ccc(Cl)cc2)S/C1=C\c1cn(-c2ccccc2)nc1-c1ccccc1` belongs 89.5%; to `O=c1cc(C2NNC(=S)N2)c2ccc3ccccc3c2o1` (stereo not given), 101%.
Take `Cc1ccc(/C=C2\C(=O)N(C)c3ccc(S(=O)(=O)Nc4ccc(C(C)(C)C)cc4)cc32)s1`: the growth was 58.7%.
For `CCCCNC(=O)Oc1ccc2c(=O)c3sc4c(=O)c5ccccc5c(=O)c4c3c(=O)c2c1`, the growth is -96.8% (active).
To `COc1ccc2[nH]c(O)c(/C=c3/cc4c(c(-c5cc(OC)c(OC)c(OC)c5)n3)=Nc3ccccc3-4)c2c1` belongs 92.6%; to `O=C(N/N=C/C=C/c1ccc([N+](=O)[O-])o1)c1cc2ccccc2cc1O`, -6.76% (active).
For `COc1ccc(NC(=O)CSc2nnc(-c3cc(-c4ccc(S(N)(=O)=O)cc4)nc4ccccc34)n2-c2ccccc2)cc1`, the growth is 93.8%.
The result for `O=[N+]([O-])c1ccc(-c2cc(-c3ccc(Nc4nc(Nc5ccc(Cl)cc5)nc(Nc5ccc(Cl)cc5)n4)cc3)no2)cc1` reads 88.4%; that for `CCN1CCN(c2cc(C)nc(NCc3cc(Nc4ccnc5cc(Cl)ccc45)ccc3F)n2)CC1`, 90.2%.
`O=C1/C(=C\c2cccnc2)SC(=S)N1CCc1ccc(O)cc1`: the growth is 91.5%.
`COc1cc(/C=N/Nc2ncc(-c3cc4cc5c(cc4o3)OCO5)s2)cc(OC)c1OC`: the growth was 103%.
For `CC1(c2ccccc2)NC(=O)N(NC(=O)CSc2nc(-c3cccs3)nc3ccccc23)C1=O` (stereo not given), the growth is 98%.
As to `CCOC(=O)c1ccc(N2NC(=O)/C(=C/c3ccc([N+](=O)[O-])o3)C2=O)cc1`, the growth was 99.8%.
As to `O=C1Nc2ccccc2/C1=C/c1cn(C(=O)c2ccc(Cl)cc2)c2ccccc12`, the growth was 127%.
The result for `CCN(CC)CCCCCCNc1cc(OC)c(Cl)c2cccnc12` reads 92.7%; that for `CC(=O)OC1CCC2(C)C(=CC3C4CCC(=O)C4(C)CCC32)C1` (stereo not given), 113%.
Regarding `O=c1ccn2nc3ccccc3c2[nH]1`, the growth was 97.8%.
In the case of `O=c1[nH]c2ccccc2n1C1CCN(CCOc2ccccc2)CC1`, the growth is 98.8%.
The result for `Cc1nc2ccccc2n1CC1NC(=O)NC1=O` (stereo not given) reads 97.7%; that for `Cc1ccc(N2CCN(C(=S)c3cccs3)CC2)cc1`, 107%.
Turning to `NS(=O)(=O)c1cnccc1Oc1cccc2cccnc12`, the growth is 99.6%.
